Reference: PubChem BioAssay AID680 (PCMD, 2007)
Screen size: about 62,000 compounds; about 120 (0.19%) were called active. This is one part of a sample in which actives are shown more often than they occur. Rule as the data show it: active = inhibition above about 20% (passing the limit was not always enough); inactive = the rest.

What follows are molecules tested against Coagulation factor XI (Homo sapiens) (UniProt P03951) (assay: human factor XIa inhibition by mixtures – biochemical, 10-compound mixtures, primary screen (AID 680;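 also: each value is inhibition by a whole ten-compound pool holding the compound; 0% = enzyme with no mixture and 100% = wells lacking enzyme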)). Conditions: purified FXIa, fluorogenic substrate, pooled mixtures; at 5 µM; hits give high values.
Coagulation factor XI (Homo sapiens), sequence (P03951 19-387 limits assumed): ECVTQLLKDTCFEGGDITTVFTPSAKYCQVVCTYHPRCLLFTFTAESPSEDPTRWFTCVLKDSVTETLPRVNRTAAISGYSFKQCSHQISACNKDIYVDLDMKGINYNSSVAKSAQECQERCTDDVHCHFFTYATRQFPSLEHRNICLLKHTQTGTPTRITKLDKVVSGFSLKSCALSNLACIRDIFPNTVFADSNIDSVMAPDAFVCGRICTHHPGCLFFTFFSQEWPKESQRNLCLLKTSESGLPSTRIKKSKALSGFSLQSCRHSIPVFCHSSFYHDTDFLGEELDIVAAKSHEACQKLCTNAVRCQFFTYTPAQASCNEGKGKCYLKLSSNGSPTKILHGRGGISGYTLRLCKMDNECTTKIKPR
Coagulation factor XI (Homo sapiens), sequence (P03951 388-625 limits assumed): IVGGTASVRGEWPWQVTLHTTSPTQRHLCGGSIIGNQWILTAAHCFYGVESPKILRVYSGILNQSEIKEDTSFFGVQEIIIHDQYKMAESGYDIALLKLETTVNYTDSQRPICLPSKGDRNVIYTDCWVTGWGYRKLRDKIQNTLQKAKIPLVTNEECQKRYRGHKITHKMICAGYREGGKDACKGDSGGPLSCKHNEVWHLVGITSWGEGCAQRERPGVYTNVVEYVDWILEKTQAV

inhibition, inactive:
Cc1ccc2nc(-c3ccc(SCC(=O)Nc4cc(C)on4)nc3)[nH]c2c1 -9.14%
CC1Cc2ccccc2N1C(=O)Cn1cnc2ccccc2c1=O (stereo not drawn) 3.86%
COC(=O)[C@H](Cc1ccccc1)NC(=O)N1CC(C)OC(C)C1 (stereo partly drawn) -17.5%
COC(=O)C1=C(C)NC2=C(C(=O)c3ccccc32)C1c1ccc(-c2ccc(C(=O)O)cc2)o1 (stereo not drawn) 8.48%
CCOc1ccccc1NC(=O)Nc1cc(OC)ccc1OC 1.07%
COC(=O)CN(c1cccc(C(C)=O)c1)S(C)(=O)=O 2.59%
CCc1ccc(-c2nnn(Cc3nc4ccccc4s3)n2)cc1 9.76%
Cc1nc2nc3c(cn2n1)C(=O)CC(c1ccccc1)C3 (stereo not drawn) 1.31%
CCSC(C)CC1C/C(=N/O)c2c(C)noc2C1 (stereo not drawn) 0.87%
COc1ccccc1-c1cc(C(=O)N2CCCCC2)no1 3.06%
CC(C)c1nnc(NC(=O)C2CCCN2S(=O)(=O)c2ccc(Cl)cc2)s1 (stereo not drawn) 9.37%
CC12CN(Cc3ccccc3)CC(C)(CN(Cc3ccccc3)C1)C2=NO -5.8%
O=C(CSc1nnc(-c2ccco2)n1Cc1ccccc1)NC(=O)NCc1ccco1 2.1%
C=CCNC(=O)C12CC3CC(C1)CC(C(=O)NCC=C)(C3)C2 4.77%
Cc1ccccc1-c1nc(CS(=O)(=O)CC(=O)N2CCc3ccccc3C2)c(C)o1 11.3%
CCNc1nc(NCC)nc(N(C)n2cnnc2)n1 -3.07%
O=C1CSC(c2cccc(F)c2)N1c1ccccc1F (stereo not drawn) 1.83%
CN(C(=O)c1ccno1)c1nnc(-c2cccnc2)s1 0.72%
CCC(C)Sc1nnc(-c2c[nH]c3ccccc23)n1CCOC (stereo not drawn) 4.33%
CCNC(=O)CCc1nc(-c2ccc(C(C)(C)C)cc2)no1 -1.14%
CCCc1nc(N)nc2c1C(=O)CC(C)(C)C2 -0.555%
O=c1c(-c2ccccc2)coc2c(CN3CCOCC3)c(O)ccc12 -0.725%
CCOC(=O)c1cc2sccc2n1Cc1ccc(C#N)cc1 0.72%
O=C(CC1(O)C(=O)N(CN2CCOCC2)c2ccccc21)c1ccccc1 (stereo not drawn) 4.51%
COc1ccc(-c2c(C)nn3c(N4CCC(C(=O)N5CCCCC5)CC4)cc(C)nc23)cc1OC 8.56%
O=C(OC(C(=O)NC1CCCC1)c1ccc(F)cc1)c1ccno1 (stereo not drawn) 7.23%
O=C(CSc1nc2c(cnn2-c2ccc(F)cc2)c(=O)[nH]1)N1CCCCCC1 2.05%
Fc1ccccc1OCCSc1nc2ccccc2o1 5.06%
CC(C)(C)NC(=O)C(c1ccncc1)N(C(=O)CNC(=O)c1ccco1)c1ccc2c(c1)OCO2 (stereo not drawn) 8.32%
Cc1ccc(S(=O)(=O)C(C#N)c2nc3ccccc3nc2N2CCCC2)cc1C (stereo not drawn) -0.215%
CCN(CC)CCN1C(=O)C(=O)/C(=C(/O)c2ccccc2)C1c1ccccc1F (stereo not drawn) 4.21%
C=CCN(c1ccc(C(N)=O)cc1)S(C)(=O)=O 9.34%
CC(C)c1ccc(NC(=O)NC2CCCCC2)cc1 -11.2%
O=C(NC1CCCCC1)N1CCc2[nH]c3ccccc3c2C1 7.75%
CCOC(=O)c1c(-n2cnnn2)sc(C)c1C 13.6%
O=C(Nc1ccn(Cc2ccc(F)cc2)n1)c1ccncc1 1.2%
COc1ccc(Cn2c(=O)sc3ccccc32)cc1OC -0.795%
O=C(NCCCN1CCN(c2ccccc2F)CC1)C1CCC(=O)N1C1CCCCC1 (stereo not drawn) 0.475%
O=C(Nc1cccc(-c2nnc(-c3ccccc3)o2)c1)C1CCCO1 (stereo not drawn) -7.16%
Cc1cn(COC/C=C/c2ccccc2)c(=O)[nH]c1=O -1.04%
O=C(Cn1cnc2c(cnn2-c2ccc(F)cc2)c1=O)NCCc1ccccc1 -10.3%
COc1ccc(Cc2nnnn2CC(=O)O)cc1 3.18%
CCc1ccccc1N(CC(=O)N1CCN(c2ccccc2F)CC1)S(C)(=O)=O 9.44%
Cc1ccc(S(=O)(=O)N(C)CC(=O)N2CCc3ccccc32)cc1 4.38%
CCCCN(C)C(=O)C1CCN(Cc2ccccn2)CC1 -2.55%
CC(C)CNC(=O)c1cc(-c2ccc(Br)cc2)on1 5.53%
Cc1cc(NC(=O)CN2CCCCC2C)nc2c1c(=O)oc1ccccc12 (stereo not drawn) 11.6%
N#Cc1nc(Cc2cccc3ccccc23)oc1NCc1ccc2c(c1)OCO2 3.7%
O=C(O)c1ccc(F)c(S(=O)(=O)Nc2ccccc2)c1 7.12%
Cc1nonc1OCCn1nnnc1N -1.41%
CC(C)(C)n1c(=O)[nH]c2c(c1=O)CCC2 5.49%
CCc1c(C)n([O-])c2c([n+]1=O)CCCCC2 5.37%
COC(=O)c1c(NC(=O)c2cccs2)sc2c1CCCC2 5.01%
Cc1ccc(S(=O)(=O)N2CCC(C(=O)OCC(=O)N3CC(=O)Nc4ccccc43)CC2)cc1 -8.9%
CC1CCN(c2nc3c(c(=O)[nH]c(=O)n3C)n2CCCc2ccccc2)CC1 -1.49%
CCOC(=O)C1=C(C)NC(C)=C(C(=O)OCC)C1C1=COCCO1 -9.31%
O=c1c2ccccc2nnn1CSc1nc2sc3c(c2c(=O)n1CC1CCCO1)CCC3 (stereo not drawn) 0.04%
c1ccc(COc2nsnc2N2CCOCC2)cc1 11.9%
O=C(NCc1ccc2c(c1)OCO2)c1cc2c(s1)CS(=O)(=O)C2 1.71%
CCOC(=O)c1ccc(-n2c(C)nc3c(cnn3-c3ccccc3C)c2=O)cc1 -0.685%
O=C(Nc1ccccc1)N(Cc1cccnc1)Cc1ccco1 9.03%
Cc1cc(C)c(C#N)c(SCc2[nH]nc3c2C(c2ccccc2)C(C#N)=C(N)O3)n1 (stereo not drawn) 1.67%
CCOC(=O)N1CCC(NC(=O)C(C)n2c3ccccc3c3cnn(C)c(=O)c32)CC1 (stereo not drawn) -52.1%
Cn1c(-c2ccc(F)cc2)cnc1SCC(=O)NCc1ccco1 -1.83%
Cc1ccccc1Cn1c(=O)[nH]c2ccccc21 4.81%
CCOC(=O)C(CC)Sc1ncnc2c1nnn2-c1ccc(F)cc1 (stereo not drawn) 14%
CCOC(=O)N1CCC(O)(c2cc(C)c(C)cc2C)CC1 9.28%
COc1cc(=O)[nH]c(=O)n1C(=O)Cc1ccccc1 2.34%
Cc1cc(NS(=O)(=O)c2ccccc2)no1 7.83%
CCN(c1ccccc1)S(=O)(=O)c1ccc(N)cc1 0.065%
c1ccc2c(CNn3cnnc3)cccc2c1 7.96%
COc1ccc(CCNC(=O)CSc2nnc(CNC(=O)c3cccs3)o2)cc1OC 4.31%
OCCCNC(c1ccccc1)c1ccc(O)cc1 (stereo not drawn) 7.84%
Cc1cccc(NC(=O)CSC(N)=O)c1C 4.87%
O=C(CN1CCN(c2ccccc2F)CC1)c1ccc2c(c1)OCO2 4.78%
CC(=O)NC(C)(C)C1CC=C(C)/C(=N\O)C1 (stereo not drawn) 6.99%
O=S(=O)(NCCNS(=O)(=O)c1ccccc1)c1ccccc1 -3.77%
NC(=O)COc1ccc2c3c(c(=O)oc2c1)CCCCC3 -3.05%
O=C(Nc1ccc(Cl)cn1)c1cnn2cccnc12 3.33%
Cc1cc(C)cc(N(CC(=O)NCC2CCCO2)S(=O)(=O)c2c(C)noc2C)c1 (stereo not drawn) 12.7%
CCOc1ccc(N=C2SC(C(=O)O)CC(=O)N2C)cc1 (stereo not drawn) -15.5%
CCOCCOC(=O)C1=C(C)N(C)C(=O)NC1c1ccccc1F (stereo not drawn) 5%

inhibition, active:
C=C(C)COc1ccc(-c2n[nH]c(C)c2-c2ccccc2OC)c(O)c1 21.4%
